According to PubChem BioAssay (NCI):
About 83,000 compounds went through this panel and 20% of them were active in at least one assay; those are over-represented in the sample as a whole.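 96-well plates, one dose, 48 hours. Percent growth reported; active if below 10.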 Values without a mark were called inactive. The source made the active and inactive calls.

Experiments:
Experiment in all cases: NCI-60 one-dose screen, 48 h (100 = growth as untreated, 0 = no growth, -100 = all killed)
Settings in all cases: 10 µM unless noted
NCI-H23 lung = test system: NCI-H23 lung
NCI-H226 lung = test system: NCI-H226 lung
NCI-H322M lung = test system: NCI-H322M lung
HOP-62 NSCLC = test system: HOP-62 NSCLC
NCI-H460 lung = test system: NCI-H460 lung
HOP-92 NSCLC = test system: HOP-92 NSCLC
NCI-H522 lung = test system: NCI-H522 lung
A549/ATCC NSCLC = test system: A549/ATCC NSCLC
786-0 renal = test system: 786-0 renal
COLO 205 colon = test system: COLO 205 colon

SMILES | growth (NCI-H23 lung) | growth (NCI-H226 lung) | growth (NCI-H322M lung) | growth (HOP-62 NSCLC) | growth (NCI-H460 lung) | growth (HOP-92 NSCLC) | growth (NCI-H522 lung) | growth (A549/ATCC NSCLC) | growth (786-0 renal) | growth (COLO 205 colon)
N#CC1=C2NCCCNc3oc(nc3C#N)Cc3ccccc3CC(=N1)O2 | 90.7% | 92.3% | 94.5% | 97.8% | 96.8% | 94.9% | 97.1% | 98.3% | 95% | 88.1%
O=C(CSc1nc2ccccc2c(=O)n1CCc1ccccc1)Nc1ccc(S(=O)(=O)Nc2ccc(Cl)nn2)cc1 | 89.9% | 88.1% | 92.8% | 95.8% | 101% | 79.7% | 87.1% | 91.9% | 102% | 101%
COc1ccc2c(c1)C=CC1(O2)Oc2ccc(OC)cc2C=C1C (stereo not given) | 39.7% | 57.4% | 49.5% | 51% | 7.29% (active) | -6.57% (active) | 10.7% | 18.5% | 26.5% | 2.43% (active)
NCCNC(=O)c1cccc(COc2ccccc2NC(=O)c2cc(Cl)c(Cl)[nH]2)c1 | 98.1% | 96.4% | 102% | 104% | 104% | 107% | 104% | 98.6% | 90.3% | 113%
NS(=O)(=O)c1ccc(Nc2nc(N/N=C/c3ccc4c(c3)OCO4)nc(Nc3ccccc3)n2)cc1 | 25.1% | 65% | 61.3% | 29% | 2.83% (active) | 66% | 60.8% | 74.7% | 61.1% | 49.7%
N#Cc1cccc(-c2cc(-c3ccc4c(c3)OCCO4)[nH]n2)c1 | 50% | 72.2% | 54.8% | 43.5% | 15% | 75.5% | 23.8% | 47.8% | 63.4% | 20.2%
COC(=O)CCCNCCCn1ccc2cc(NCc3cccc(-c4ccccc4)c3C)ccc21 | 61.9% | 69.7% | 97.6% | 81.9% | 81.8% | 22.3% | 91.7% | 84.9% | 74.2% | 64.4%
NS(=O)(=O)c1ccc(Nc2nc(N/N=C/C=C/c3ccccc3)nc(Nc3ccccc3)n2)cc1 | 40.1% | 58.6% | 56.8% | 56.2% | 6.23% (active) | 83.9% | 66.4% | 69.3% | 37.6% | 55.3%
CN(C)CCNc1ccc2ncc(C#Cc3cncc(C(=O)Nc4ccc(CN5CCN(C)CC5)c(C(F)(F)F)c4)c3)n2n1 | -62.4% (active) | 33.4% | 6.14% (active) | -37.2% (active) | 9.62% (active) | -4.93% (active) | -61.8% (active) | 29.1% | 4.34% (active) | -32.3% (active)
COc1cc(-c2nc(-c3ccccc3)[nH]c2-c2ccnc(NCCCNS(=O)(=O)c3ccc(C)cc3)n2)ccc1F | 103% | 75.7% | 93.1% | 150% | 91.9% | 122% | 80% | 74.2% | 94.5% | 96%
C#Cc1nc(C(=O)NCCCCCCC(=O)NO)cs1 | -74.6% (active) | 39.1% | 29.4% | 16.9% | 16% | -74.6% (active) | -58.5% (active) | 10.2% | -83.4% (active) | -61.7% (active)
CCN(CC)CCOc1ccc(C(=C(C)c2ccc(OC)cc2)c2ccc(OCCN(CC)CC)cc2)cc1 | 57.8% | 61.2% | 33.5% | 4.72% (active) | 1.96% (active) | -4.16% (active) | -4.16% (active) | 12.3% | -51.1% (active) | -56.5% (active)
NS(=O)(=O)c1ccc(CCn2c(-c3ccc(C(=O)O)cc3)nc(-c3ccccc3)c2-c2ccccc2)cc1 | 98.4% | 98.3% | 97% | 104% | 107% | 94.6% | 96.8% | 105% | 103% | 112%
NNc1nnc2nc(Nc3ccccc3)nc(Nc3ccc(S(N)(=O)=O)cc3)n12 | 102% | 105% | 102% | 111% | 101% | 119% | 101% | 105% | 110% | 105%
